An excerpt weighted towards active compounds, which were near 19% of everything screened.
KB-V1 cytotox: kills drug-selected multidrug resistant KB-V1 cells | Potency, µM (highest dose often 46.1 µM), actives largely listed as cytotoxic | KB-V1 MDR cells viability, CellTiter-Glo, 72 h | 3.4% of 400,000 active | AID 1347076; note: nearly all actives have a fitted effect of over 60% in size
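Cytotoxicity via CellTiter-Glo luminescence after 72 h compound exposure at 37 degrees C. Cells: drug-selected KB-V1 line, DMEM phenol-red free plus 10% FBS. Compounds tested at multiple concentrations; normalized data fitted to concentration-effect curves.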
HT1080 IDH1KD tx: HT-1080 IDH1 knockdown cell toxicity (counter line); HT-1080 IDH1 knockdown viability, ATP luminescence, 48 h; Potency, µM (titrated, usually from 46.1 µM), for the others: at the highest dose activity, negative = toxicity, hits mostly cytotoxic; 2% of 360,000 active;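 note: 0% = DMSO wells and -100% = cell-free medium wells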
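CellTiter-Glo luminescence after 48 h compound exposure at 37 degrees C of IDH1-knockdown HT-1080 cells in 5% FBS RPMI. %Activity scaled between DMSO wells and cell-free media wells, with curves fitted and assigned curve classes.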
TDP1 cell noCPT: qHTS for Inhibitors of human tyrosyl-DNA phosphodiesterase 1 (TDP1): qHTS in cells in absence of CPT; 15% of 420,000 active; DT40 Tdp1-/- hTDP1 cells, no CPT, ATP luminescence, 48 h; Potency, µM (top dose mostly 46.2 µM), for the others: at the highest dose activity change, negative = growth inhibition, hits mostly inhibitors; note: nearly all actives have a fitted effect of over 55% in size
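A cellular qHTS used chicken DT40 cells lacking endogenous Tdp1 but carrying stably transfected human TDP1. Compounds were applied without camptothecin, and cell growth kinetics were judged by ATP-dependent luminescence after ≥48 hr.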
DT40 TDP1 CPT: DT40-hTDP1 cell growth loss with CPT; chicken DT40 Tdp1-/-;hTDP1 cells + 20 nM CPT, ATP luminescence, 48 h; 12% of 420,000 active; Potency, µM (doses to about 46.2 µM), for inactives: at the highest dose activity change, negative = growth inhibition, most hits filed as inhibitors; AID 686979; note: nearly all actives have a fitted effect of over 55% in size
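Chicken DT40 Tdp1-/- cells stably complemented with human TDP1 were seeded at 400 cells/well in medium containing 20 nM camptothecin, exposed to pin-transferred compounds, and grown at 37 °C for at least 48 hr. Viability was read as ATP luminescence.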
HT1080NT lethal: kills 2HG-producing HT-1080-NT fibrosarcoma cells. 1.6% of 360,000 active. Potency, µM (top dose mostly 46.1 µM), for inactives: at the highest dose activity, negative = less viability, hits mostly cytotoxic. HT-1080-NT fibrosarcoma viability, CellTiter-Glo ATP luminescence, 48 h. AID 686970;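 note: NT is the 2HG producing partner of a matched IDH1 knockdown line; 0% = DMSO-treated cells and -100% = media-only wells without cells; nearly all actives have a fitted effect of over 55% in size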
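750 cells/well, RPMI + 5% FBS; 2 h settle, compound pin-transfer, 48 h at 37 degrees C. CellTiter-Glo 10 min RT, luminescence. Normalized to DMSO and media-only wells.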
KB-3-1 cytotox: KB-3-1 parental cell cytotoxicity. KB-3-1 viability, CellTiter-Glo ATP luminescence, 72 h. Potency, µM (highest dose often 46.1 µM), hits mostly cytotoxic. 1.4% of 400,000 active; note: nearly all actives have a fitted effect of over 60% in size
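KB-3-1 parental drug-naive adenocarcinoma cells in DMEM/10% FBS, incubated 72 h at 37 C with pin-transferred compounds across a concentration series. Viability by CellTiter-Glo luminescence; concentration-response curves fitted after normalization.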
* = called active by the depositor; i = inactive; u = inconclusive; x = not tested or not shown; [ ] = remark or other dose. Calls come from the whole dose curve; as a rule, active = well fitted curve in the direction sought with a large enough effect; inconclusive = small, poorly fitted or top-dose-only effect, or another doubt; inactive = no such curve, though single readings can be large; an effect the other way counts as inactive or inconclusive. Unless noted, % is set by controls: 0 for no effect and ±100 for the full control effect; potency is the fitted concentration of half-maximal effect.

SMILES	KB-V1 cytotox	HT1080 IDH1KD tx	TDP1 cell noCPT	DT40 TDP1 CPT	HT1080NT lethal	KB-3-1 cytotox
COc1ccc(OC)c(NC(=O)c2cc3c(Cl)nc4ccccc4c3s2)c1	i	-6%	u	u	-6%	i
CCOc1ccccc1NC1=CC(=O)CC(c2ccccc2)C1 (centres undefined)	u	13µM*	13µM*	u	u	i
CSc1ncnc2c1ncn2CCCN1CCN(c2ncccn2)CC1	i	0%	u	-6%	2%	i
CCOc1ccc(Nc2oc(-c3ccc(COc4ccc(C)cc4)o3)nc2C#N)cc1	i	x	u	u	x	i
O=C1Nc2cc(C(=O)N3CCOCC3)ccc2S/C1=C/c1ccccc1F	i	1%	u	16µM*	7%	i
COc1ccc(/C=N\NC(=O)c2cc(O)c(O)c(O)c2)cc1CN1CCN(c2ccc(F)cc2)CC1	u	-18%	u	u	-16%	i
CN(Cc1ccc(Cl)cc1Cl)C(=O)CNC(=O)c1ccc2c(c1)OCO2	i	0%	-25%	-2%	-2%	i
CCOC(=O)C1CCN(C(=O)C2CCN(C3=NS(=O)(=O)C(c4ccc(C)c(C)c4)=C3C)CC2)CC1	i	x	u	16µM*	x	i
CCOc1ccccc1-c1cc(C(=O)N/N=C/c2cccnc2)c2ccccc2n1	i	-18%	1.5µM*	u	-26%	i
Cc1ccc(OC(=O)C2c3ccccc3Oc3ccccc32)cc1C	i	1%	6%	-19%	-24%	i
O=C(CSc1ccc(-c2cccs2)nn1)N1CCCCCC1	i	5%	23µM*	u	2%	i
COCCNc1ncnc2c1cnn2Cc1ccccc1Cl	u	0%	18µM*	u	-6%	u
O=C(CN1C(=O)C2(SCC(=O)N2c2ccccc2)c2ccccc21)NCc1ccccc1Cl (centres undefined)	i	x	x	x	x	i
O=C1N[C@H]2CC=C[C@H]2Nc2ccccc21	i	-4%	16µM*	13µM*	-4%	i
Nc1ccn(C2OC(CO)C(O)C2F)c(=O)n1 (centres undefined)	i	-4%	2.1µM*	1.3µM*	-1%	i
O=C(CC1C(=O)CCCC1=O)c1ccccc1	i	u	u	13µM*	u	i
O=C(CC1=NC2(CCCC2)Cc2ccccc21)N1CCOCC1	i	2%	-25%	-25%	-20%	i
CCCCc1nn2c(=O)cc(COC(=O)c3ccc(NC(=O)CCc4ccccc4)cc3)nc2s1	i	x	-1%	-8%	x	i
COc1cc(-c2noc(CCCC(=O)Nc3cccnc3)n2)cc(OC)c1OC	u	5%	-4%	16%	-1%	i
COc1ccc(-c2cc(C(F)(F)F)nc(NCc3ccccc3)n2)cc1	u	x	u	26µM*	x	i
COc1cc(C2NC(=S)NC(C)=C2C(=O)Nc2ccc(C)cc2)ccc1O (centres undefined)	i	1%	-5%	-11%	9%	i
C=CCNc1ncnc2c1cnn2-c1ccc(Cl)cc1	u	5%	u	u	u	i
Cc1cc(C)n(-c2nc(C)c(C)c(=O)n2CC(=O)Nc2ccc(Cl)c(Cl)c2)n1	x	x	7.3µM*	15µM*	x	x
CCc1c(C)[nH]n(-c2nc(-c3ccccc3)cs2)c1=O	u	0%	-26%	-7%	9%	i
Cc1ccc[n+](CC(=O)/C=C2\N(C)c3ccccc3C2(C)C)c1	u	u	1.6µM*	1.2µM*	-18%	7.3µM*
SMILES	KB-V1 cytotox	HT1080 IDH1KD tx	TDP1 cell noCPT	DT40 TDP1 CPT	HT1080NT lethal	KB-3-1 cytotox
CCN1CCN(Cc2ccc(NC(=O)c3cc(NC(=O)c4cncc(-c5ccc(C#N)cc5)c4)cc(OC)c3)cc2C(F)(F)F)CC1	i	u	2.6µM*	2.3µM*	u	u
O=C(c1nn(Cc2ccccc2)c(=O)c2ccccc12)N1CCN(c2ccccn2)CC1	2.3µM*	-12%	u	-2%	-11%	i
C=CCC[C@H](Cc1ccc(F)cc1)C(=O)OC[C@H](Cc1c[nH]c2ccccc12)NC(=O)[C@@H](CC=C)CC(=O)N[C@H](CO)Cc1ccccc1	i	18µM*	-81%	u	21µM*	u
O=C(Cc1ccc(NS(=O)(=O)c2ccc(F)cc2)cc1)NCc1ccccc1	u	-4%[9.24 µM]	23µM*	u	-17%	i
O=C(Cc1ccc(S(=O)(=O)N2CCCC2)s1)N1CCN(c2ccccc2)CC1	u	-1%	-24%	3%	13%	i
O=C(NCc1ccco1)c1[nH]c(C(F)(F)F)nc1-c1ccccc1	u	6%	-28%	-11%	1%	i
COc1ccc(-c2cccc(-c3cc(=O)oc4cc5c(cc34)OCO5)c2)cc1	i	8%	u	u	5%	i
Cn1cc(C(=O)c2ccc(Cl)cc2Cl)cc1C(=O)N/N=C(\N)COc1ccc(Cl)cc1	u	16µM*	u	u	u	u
CCOc1ccc(NC(=O)c2oc3ccccc3c2NC(=O)c2c(F)cccc2F)cc1	i	x	u	u	x	i
CCOC(=O)c1sc2nc(CSc3ccccc3)nc(N3CCC(C(N)=O)CC3)c2c1C	u	23µM*	23µM*	u	u	i
Cc1cc(C(=O)O)sc1C	u	-2%	-4%	0%	-4%	i
Cc1cc(C)c(S(=O)(=O)c2ccccc2)c(Cl)n1	i	0%	-15%	-9%	-1%	i
